# From the supplement of paper PMC4466140
# Biological target: ScBbc1
# Assay: SPOT peptide array binding signal intensity (averaged, normalized) (arbitrary units (background-subtracted, floor 0; scale differs between SH3 domains)); higher = stronger binding of the SH3 domain to the peptide
# Procedure, shortened: (§1)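 SH3 domains from four yeast species were expressed as GST fusions in E. coli BL21(DE3) and purified on glutathione Sepharose. Each was incubated at 10 μg/ml overnight at 4°C in TBS-based blocking buffer on cellulose membranes bearing synthetic 15-mer peptides, in which serines replaced cysteines. Bound protein was detected with anti-GST antibody, an HRP anti-mouse secondary and luminol, then imaged and quantified with Genespotter. The binding signal is the normalized, background-subtracted spot intensity averaged over replicates, in arbitrary units that are not the same from one domain to another.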
row,Binder,SPOT peptide array binding signal intensity
1,EVTPKVPERPSRRKT,2080

# Biological target: ScBem1-D1
# Assay: as above
# Procedure, shortened: as §1
row,Binder,SPOT peptide array binding signal intensity
1,EVTPKVPERPSRRKT,10

# Biological target: ScBzz1-D1
# Assay: as above
# Procedure, shortened: as §1
row,Binder,SPOT peptide array binding signal intensity
1,EVTPKVPERPSRRKT,57.5

# Biological target: ScBzz1-D2
# Assay: as above
# Procedure, shortened: as §1
row,Binder,SPOT peptide array binding signal intensity
1,EVTPKVPERPSRRKT,11.8

# Biological target: ScCyk3
# Assay: as above
# Procedure, shortened: as §1
row,Binder,SPOT peptide array binding signal intensity
1,EVTPKVPERPSRRKT,1.53e-05

# Biological target: ScFus1
# Assay: as above
# Procedure, shortened: as §1
row,Binder,SPOT peptide array binding signal intensity
1,EVTPKVPERPSRRKT,5

# Biological target: ScHof1
# Assay: as above
# Procedure, shortened: as §1
row,Binder,SPOT peptide array binding signal intensity
1,EVTPKVPERPSRRKT,11.5

# Biological target: ScHse1
# Assay: as above
# Procedure, shortened: as §1
row,Binder,SPOT peptide array binding signal intensity
1,EVTPKVPERPSRRKT,≤ 0

# Biological target: ScLsb1
# Assay: as above
# Procedure, shortened: as §1
row,Binder,SPOT peptide array binding signal intensity
1,EVTPKVPERPSRRKT,842

# Biological target: ScLsb2
# Assay: as above
# Procedure, shortened: as §1
row,Binder,SPOT peptide array binding signal intensity
1,EVTPKVPERPSRRKT,508

# Biological target: ScLsb3
# Assay: as above
# Procedure, shortened: as §1
row,Binder,SPOT peptide array binding signal intensity
1,EVTPKVPERPSRRKT,6280

# Biological target: ScLsb4
# Assay: as above
# Procedure, shortened: as §1
row,Binder,SPOT peptide array binding signal intensity
1,EVTPKVPERPSRRKT,5280

# Biological target: ScMyo3
# Assay: as above
# Procedure, shortened: as §1
row,Binder,SPOT peptide array binding signal intensity
1,EVTPKVPERPSRRKT,1.5

# Biological target: ScMyo5
# Assay: as above
# Procedure, shortened: as §1
row,Binder,SPOT peptide array binding signal intensity
1,EVTPKVPERPSRRKT,≤ 0

# Biological target: ScNbp2
# Assay: as above
# Procedure, shortened: as §1
row,Binder,SPOT peptide array binding signal intensity
1,EVTPKVPERPSRRKT,270

# Biological target: ScPex13
# Assay: as above
# Procedure, shortened: as §1
row,Binder,SPOT peptide array binding signal intensity
1,EVTPKVPERPSRRKT,1490

# Biological target: ScRvs167
# Assay: as above
# Procedure, shortened: as §1
row,Binder,SPOT peptide array binding signal intensity
1,EVTPKVPERPSRRKT,924

# Biological target: ScSho1
# Assay: as above
# Procedure, shortened: as §1
row,Binder,SPOT peptide array binding signal intensity
1,EVTPKVPERPSRRKT,28.5

# Biological target: ScSla1-D1-D2
# Assay: as above
# Procedure, shortened: as §1
row,Binder,SPOT peptide array binding signal intensity
1,EVTPKVPERPSRRKT,2340

# Biological target: ScSla1-D3
# Assay: as above
# Procedure, shortened: as §1
row,Binder,SPOT peptide array binding signal intensity
1,EVTPKVPERPSRRKT,69.4

# Biological target: SpAbp1-D1
# Assay: as above
# Procedure, shortened: as §1
row,Binder,SPOT peptide array binding signal intensity
1,EVTPKVPERPSRRKT,130

# Biological target: SpBbc1
# Assay: as above
# Procedure, shortened: as §1
row,Binder,SPOT peptide array binding signal intensity
1,EVTPKVPERPSRRKT,1260

# Biological target: SpBzz1-D1
# Assay: as above
# Procedure, shortened: as §1
row,Binder,SPOT peptide array binding signal intensity
1,EVTPKVPERPSRRKT,514

# Biological target: SpBzz1-D2
# Assay: as above
# Procedure, shortened: as §1
row,Binder,SPOT peptide array binding signal intensity
1,EVTPKVPERPSRRKT,≤ 0

# Biological target: SpCyk3
# Assay: as above
# Procedure, shortened: as §1
row,Binder,SPOT peptide array binding signal intensity
1,EVTPKVPERPSRRKT,0.75

# Biological target: SpHof1
# Assay: as above
# Procedure, shortened: as §1
row,Binder,SPOT peptide array binding signal intensity
1,EVTPKVPERPSRRKT,25.4

# Biological target: SpHof1-2
# Assay: as above
# Procedure, shortened: as §1
row,Binder,SPOT peptide array binding signal intensity
1,EVTPKVPERPSRRKT,74.4

# Biological target: SpHof1-3
# Assay: as above
# Procedure, shortened: as §1
row,Binder,SPOT peptide array binding signal intensity
1,EVTPKVPERPSRRKT,73.8

# Biological target: SpHse1
# Assay: as above
# Procedure, shortened: as §1
row,Binder,SPOT peptide array binding signal intensity
1,EVTPKVPERPSRRKT,51.2

# Biological target: SpLsb1
# Assay: as above
# Procedure, shortened: as §1
row,Binder,SPOT peptide array binding signal intensity
1,EVTPKVPERPSRRKT,1550

# Biological target: SpLsb4
# Assay: as above
# Procedure, shortened: as §1
row,Binder,SPOT peptide array binding signal intensity
1,EVTPKVPERPSRRKT,6800

# Biological target: SpMyo1
# Assay: as above
# Procedure, shortened: as §1
row,Binder,SPOT peptide array binding signal intensity
1,EVTPKVPERPSRRKT,4.25

# Biological target: SpNbp2
# Assay: as above
# Procedure, shortened: as §1
row,Binder,SPOT peptide array binding signal intensity
1,EVTPKVPERPSRRKT,9.5

# Biological target: SpPex13
# Assay: as above
# Procedure, shortened: as §1
row,Binder,SPOT peptide array binding signal intensity
1,EVTPKVPERPSRRKT,≤ 0

# Biological target: SpRvs167
# Assay: as above
# Procedure, shortened: as §1
row,Binder,SPOT peptide array binding signal intensity
1,EVTPKVPERPSRRKT,1310

# Biological target: SpSla1-D1-D2
# Assay: as above
# Procedure, shortened: as §1
row,Binder,SPOT peptide array binding signal intensity
1,EVTPKVPERPSRRKT,48.5

# Biological target: SpSla1-D3
# Assay: as above
# Procedure, shortened: as §1
row,Binder,SPOT peptide array binding signal intensity
1,EVTPKVPERPSRRKT,2
